M1 ag parental: counter-screen for M1 agonists: effect in parental CHO-K1 cells; Fluo-8 calcium fluorescence; scaled to maximal ATP response, vehicle zero; AID 602248, 2012; activation, % at 3 µM; 360,000 compounds, 0.48% hits; in the data active means activation above about 15%;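 further: untransfected CHO-K1 host cells lacking M1 receptor as counterscreen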
M1 PAM parental: nonselective calcium activators in parental CHO-K1 cells, primary screen, counter-screen for M1 PAM project, cell-based, Fluo-8 calcium fluorescence, full deck, 1536-well; activation, % at 3 µM; AID 602247, 2012; 360,000 compounds, 0.02% hits; ATP EC20; 0% at ATP EC20, 100% at ATP max;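 active means activation above the run cutoff, the mean activation of all test compounds plus 3 SD, cut at about 40% in these data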;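 further: peak over basal fluorescence ratio in a 140 s read after ATP addition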
M1 ag: human M1 muscarinic receptor agonists, primary screen, Fluo-8 calcium fluorescence, CHO-K1 cells, HTS; Muscarinic acetylcholine receptor M1 (Homo sapiens), P11229; CHO-K1 hM1, agonist mode; 0% DMSO, 100% acetylcholine EC100; activation, % at 3 µM; 360,000 compounds, 0.33% hits;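 active means activation above the run's mean compound activation plus 3 SD, cut at about 16% in these data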;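 further: peak over basal fluorescence ratio within a 140 s kinetic read after compound addition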
Target sequence (P11229 whole entry, looked up): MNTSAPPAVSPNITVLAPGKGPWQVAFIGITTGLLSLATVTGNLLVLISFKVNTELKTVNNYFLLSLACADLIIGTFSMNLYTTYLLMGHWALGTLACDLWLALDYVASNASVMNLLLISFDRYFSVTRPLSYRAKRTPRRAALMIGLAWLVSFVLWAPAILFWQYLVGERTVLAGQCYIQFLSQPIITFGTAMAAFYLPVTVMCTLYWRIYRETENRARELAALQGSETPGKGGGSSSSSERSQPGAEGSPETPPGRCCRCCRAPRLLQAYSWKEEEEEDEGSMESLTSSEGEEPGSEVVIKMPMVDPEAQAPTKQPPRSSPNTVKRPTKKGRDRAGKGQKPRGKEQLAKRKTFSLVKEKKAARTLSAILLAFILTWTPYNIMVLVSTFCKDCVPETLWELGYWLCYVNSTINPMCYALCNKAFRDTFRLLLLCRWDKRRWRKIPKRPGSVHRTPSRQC
M1 antag: human M1 muscarinic receptor antagonists, primary screen, CHO-K1 cells, Fluo-8 calcium fluorescence, 1536-well; CHO-K1 hM1, ACh EC80 antagonist; inhibition, % at 3 µM; 360,000 compounds, 1.3% hits; AID 588852, 2011;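 active means percent inhibition above its own plate's cutoff, namely the mean of that plate's compound wells plus 3 SD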;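 further: peak over basal fluorescence ratio during 140 s after agonist addition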
CHO-K1 Ca antag: nonselective inhibitor or artifact in parental CHO-K1 cells | ATP-induced calcium, Fluo-8 fluorescence | inhibition, % at 3 µM | 360,000 compounds, 0.6% hits;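 active means inhibition above a per-plate cutoff, the plate's mean sample inhibition plus 3 SD, cut at about 24% in these data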
CHRM1 PAM: human M1 muscarinic receptor positive allosteric modulators, primary screen, CHO-K1 cells, Fluo-8 calcium fluorescence, 1536-well. activation, % at 3 µM. Muscarinic acetylcholine receptor M1 (Homo sapiens), P11229. 360,000 compounds, 0.088% hits. CHO-K1 hM1, ACh EC20; 0% = ACh EC20, 100% = maximal ACh; in the data active means activation above about 19%, passing the limit was not always enough
Numbers stand for hits; i = inactive. Only some compounds are listed: those with a hit (about 2.3% of all), similar ones and a draw of the others.

SMILES | M1 ag parental | M1 PAM parental | M1 ag | M1 antag | CHO-K1 Ca antag | CHRM1 PAM
O=S(=O)(c1ccc2ccccc2c1)N1CCN(C(=S)Nc2ccccc2F)CC1 | i | i | i | i | i | i
Cc1ccc(NC(=O)/C(C#N)=N/Nc2ccc(C(=O)O)cc2)c(C)c1 | i | i | i | i | i | 23.7
O=C(Nc1ccc(N2CCN(C(=O)c3ccco3)CC2)c(Cl)c1)c1cc2ccccc2o1 | i | i | i | 37.3 | i | i
S=C(NCC1CCCO1)Nc1cc(Cl)c(Cl)cc1Cl (stereo not drawn) | i | i | i | i | i | i
Cc1ccc(NC(=O)Nc2cccc([N+](=O)[O-])c2)cc1F | 15 | i | i | i | i | i
CCC(C(=O)NC1CCCCC1)n1c(SCc2cccc(F)c2)nc2ccncc21 (stereo not drawn) | i | i | i | 45 | i | i
Cc1ccc(NC(=O)COC(=O)CCCC2=NS(=O)(=O)c3ccccc3N2)cc1C | i | i | i | i | i | i
C=C1C(=O)[C@]23C[C@H]1CCC2[C@@]1(C)C(C[C@@H]3O)[C@](C)(C(=O)O)C[C@H](O)[C@@H]1O (stereo partly drawn) | i | i | i | i | i | i
COC(=O)Cc1ccc(OC2(C)CCN(Cc3csc4ccccc34)C2)cc1 (stereo not drawn) | i | i | i | 29 | i | i
CC(=O)c1c(OC(=O)c2ccccc2)ccnc1C(F)(F)F | i | i | i | i | i | i
CCOC(=O)C1=CCN(S(=O)(=O)c2ccccc2Br)C1c1cccc(F)c1 (stereo not drawn) | i | i | i | i | i | i
CCN(CC)S(=O)(=O)c1ccc(N2CC(C(=O)Nc3cccc(C(=O)NC4CC4)c3)CC2=O)cc1 (stereo not drawn) | i | i | i | i | i | i
O=C(CSc1ccc([N+](=O)[O-])cc1)Nc1nnc(C2CC2)s1 | i | i | i | i | i | i
CCN1CCN(C(=O)N(c2ccccc2)c2ccccc2)CC1 | i | i | i | 42.4 | i | i
CCOC(=O)c1sc(-c2ccc(OC)cc2)cc1N | i | i | i | i | 27.5 | i
COc1cc2c(cc1OC)CN(CC(=O)Nc1ccc(S(=O)(=O)N3CCCC3)cc1)CC2 | i | i | i | i | i | i
COCCCNC(=S)Nc1cc(C)c(C)cc1C | i | i | i | 62.1 | i | i
COc1ccccc1Nc1ccc2nonc2c1[N+](=O)[O-] | i | i | i | i | i | i
CCCCN(C(=O)c1cc(S(=O)(=O)N2CCCCCC2)ccc1OC)c1c(N)n(CCC)c(=O)[nH]c1=O | i | i | i | i | 25 | i
O=C(c1ccccc1)c1c2c(cc3sc4ccccc4[n+]13)-c1cccc3cccc-2c13 | 24 | i | 34 | 46 | 24 | i
O=C(Nc1ccc(Br)cc1)NC1CCCCCCC1 | i | i | i | 30 | i | i
Oc1ccc(Nc2nnc(-c3ccc(O)cc3)c3ccccc23)cc1 | i | i | i | 36 | i | i
COc1ccc(C2c3c(-c4cc(Cl)c(C)cc4O)n[nH]c3C(=O)N2Cc2cccnc2)cc1OC (stereo not drawn) | i | i | i | 80 | i | i
COc1cc(S(=O)(=O)NCC2CCCO2)c(OC)cc1Cl (stereo not drawn) | i | i | i | i | i | 25.9
CCN(CC)CCNC(=O)CNC(=O)c1nn(-c2ccc(OC)cc2)c(=O)c2ccccc12 | i | i | i | i | i | i
SMILES | M1 ag parental | M1 PAM parental | M1 ag | M1 antag | CHO-K1 Ca antag | CHRM1 PAM
CCn1c(SCC(=O)N2CCCC2)nc2c1c(=O)n(C)c(=O)n2C | i | i | i | i | i | i
CSc1nc(N)nc(SCC(=O)Nc2cccc(F)c2)c1C#N | i | i | i | 24 | i | i
COc1ccc(NC(=O)Nc2nnc([C@H]3C[C@H](O)[C@@H](CO)O3)s2)cc1 | i | i | i | i | i | i
COc1ccc(C(=O)C2CCCN(Cc3cnc(N4CCOCC4)s3)C2)cc1F (stereo not drawn) | 28.9 | i | i | i | i | i
COC(=O)c1[nH]c2ccccc2c1NC(=O)CN1CCN(c2cccc(OC)c2)C(C)C1 (stereo not drawn) | i | i | i | i | 28 | i
COc1cc(OC)cc(C(=O)Nc2nc(CC(=O)NCc3ccccc3OC)cs2)c1 | i | i | i | 29 | i | i
COc1cc(C=Cc2nnc3c4ccccc4cnn23)cc(OC)c1OC | i | i | i | i | i | i
CC12CCC(=O)N1C(C(=O)Nc1cc(Cl)ccc1N1CCCC1)CS2 (stereo not drawn) | i | i | i | i | i | i
CC(=O)Nc1ccc(S(=O)(=O)N(C)CC(=O)Nc2cccc(S(=O)(=O)N3CCCC3)c2)cc1 | i | i | i | i | i | i
C[C@H](CO)N1C[C@H](C)[C@@H](CN(C)S(=O)(=O)c2ccccc2)Oc2ccc(NC(=O)NC3CCCCC3)cc2C1=O | i | i | i | 39 | i | i
Cn1c(/C(C#N)=C/c2cccc(O)c2)nc2ccccc21 | i | i | i | i | i | i
Cc1cccc(NC(=O)COc2coc(CN3CCN(c4ccccc4)CC3)cc2=O)c1C | i | i | i | i | i | i
N#Cc1ccc(CSc2ccc(S(=O)(=O)N3CCCCCC3)cn2)cc1 | i | i | i | i | i | i
CCOC(=O)C1CCCN(C(=O)Cc2c(C(=O)O)[nH]c3ccccc23)C1 (stereo not drawn) | i | i | 73 | 64 | i | i
COc1cc2[nH]c3c(N4CCN(c5ccc(Cl)cc5)CC4)ncnc3c2cc1OC | i | i | i | i | i | i
Cc1ccc(C(=O)/C=C/NCc2ccc(F)cc2)cc1 | i | i | i | i | 25.0 | i
Cc1cc(/C=C(/C#N)c2cccc(F)c2)c(C)n1-c1cccnc1 | i | i | i | 34 | i | i
CC1=C(C(=O)N(C(C)C)C(C)C)CC(CC(=O)NCc2cccc3ccccc23)C(=O)N1Cc1ccc(F)cc1 (stereo not drawn) | i | i | i | i | i | i
Cc1nc(C)c(C(=O)OCC(=O)NCCc2ccc(F)cc2)s1 | i | i | i | i | i | i
Cc1ccc(C(=O)NNC(=O)c2ccco2)cc1 | i | i | i | i | i | i
COc1ccc(CCN2CC(C(=O)N(C)Cc3cccnc3)CC2=O)cc1OC (stereo not drawn) | i | i | i | i | i | i
O=C(Nc1ccc(-c2nc3cccnc3s2)cc1)c1ccc(Cl)nc1 | 20.8 | i | i | i | i | i
CCCc1c(O)nc(SCCN(CCC)CCC)[nH]c1=O | i | i | i | i | 27 | i
Cc1cc2ncn(C3CC(=O)N(C)C3=O)c2cc1C (stereo not drawn) | i | i | i | i | i | i
CC(C)NC(=O)c1cc(C2CCCCN2C(=O)OCCF)on1 (stereo not drawn) | i | i | i | i | i | i
COc1ccc(CCNCC(C)c2ccccc2)cc1 (stereo not drawn) | i | i | i | 35 | i | i
O=C(NCCOc1ccccc1)c1ccccc1NC(=O)C1CCCO1 (stereo not drawn) | 18.1 | i | i | i | i | i
O=C(Nc1cccc(S(=O)(=O)N2CCCC2)c1)c1cccc(S(=O)(=O)N2CCOCC2)c1 | i | i | i | 29 | i | i
